The panel holds about 79,000 compounds, 15% with a hit somewhere; the sample as a whole holds those more often. Active and inactive are the calls of the source. Cut-off read from the data, not from the text of the source: active = growth inhibition above about 70%; inactive = the rest.

One assay can be described thus: NCI Yeast Anticancer Drug Screen. Data for the rad14 strain (AID 159).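 Note: 0% = growth of vehicle-treated control cultures.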 The note with it: S. cerevisiae rad14 strain growth inhibition; at 33.0 µM; stronger effect = higher value. The procedure, abridged: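 Here, inhibition of yeast growth was measured after compound exposure, using a strain with a genetic defect in DNA damage repair and vehicle-treated cultures as the reference.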
Turning to `O=C(O)C1CC(c2ccccc2)=NN1c1ccccc1` (stereo not drawn), the growth inhibition is 28% (inactive).

As to `COc1cc([C@@H]2c3cc4c(cc3[C@@H](Nc3ccc(NC(=O)c5cc([N+](=O)[O-])cn5C)cc3)[C@H]3COC(=O)[C@H]23)OCO4)cc(OC)c1O`, the growth inhibition was 50% (inactive).

For `O=C(O)c1ccccc1/C=N/N=C1c2ccccc2-c2ccccc21`, the growth inhibition was -10% (inactive).

As to `O=C1CC(=O)c2ccccc21`, the growth inhibition is 12% (inactive).

On to `Nc1ncnc2c1ncn2C1OC(CO)CC1O` (stereo not drawn), for which the growth inhibition is 76% (active).

The same assay, now with this note: S. cerevisiae rad14 strain growth inhibition; at 100.0 µM; stronger effect = higher value.
For `CS(=O)(=O)SCc1ccc([N+](=O)[O-])cc1`, the growth inhibition was 97% (active).

For the compound `Cc1csc(=S)n1OC(=O)NC1CCCCC1`, the growth inhibition was 98% (active).

Take `CCOc1ccc(NC(=O)C2=C(C)NC(C)=C(C(=O)Nc3ccc(OCC)cc3)C2c2cccc([N+](=O)[O-])c2)cc1`: the growth inhibition was 86% (active).

Take `CC(C)(C)N=C(NO)c1ccccc1`: the growth inhibition is 46% (inactive).

As to `CCCCC/C(=C(\C#N)C(=O)OCC)c1ccccc1`, the growth inhibition was 5% (inactive).

Regarding `O=C(NCCCl)Sc1ccc(Cl)cc1`, the growth inhibition is 75% (active).

Consider `O=C1Nc2ccc(Br)cc2C1=Nc1ccc2c(c1)OCO2`, for which the growth inhibition is -33% (inactive).

Turning to `CCC(C)OC(=O)Nc1ccc(C)c(NC(=O)OC(C)CC)c1` (stereo not drawn), the growth inhibition is 94% (active).

For the compound `O=C(O)c1cc2ccc(Cl)cc2c(O)c1C1=CCCCC1`, the growth inhibition is 75% (active).

For the compound `CN(C)Cc1cc(N=Nc2ccc(Cl)cc2)ccc1OC(=O)c1ccccc1`, the growth inhibition is 51% (inactive).

For `CN1CCN(C(=O)/C=C/C(=O)c2ccccc2)CC1`, the growth inhibition was 87% (active).

Take `CCCC/C=C/C(C)(C(=O)OCC)C(=O)OCC`: the growth inhibition was 15% (inactive).

For `Cc1nc(-c2cc3cc([N+](=O)[O-])ccc3oc2=O)cs1`, the growth inhibition was 96% (active).

Source of the values: PubChem BioAssay (NCI).
